Test results taken from PubChem BioAssay AID485364 (National Center for Advancing Translational Sciences (NCATS), 2010).
The campaign covered roughly 360,000 compounds. About 11,000 (3.1%) were called active. About 4% were inconclusive and are not listed. This is one part of a sample in which actives are shown more often than they occur. Unmarked numbers belong to inactive results. Calls come from the whole dose curve; as a rule, active = well fitted inhibition curve with a large enough effect; inconclusive = small, poorly fitted or top-dose-only effect; inactive = no such curve, though single readings can be large or run the other way.

molecular target: Schistosoma mansoni thioredoxin glutathione reductase (TGR) (UniProt Q962Y6); assay: qHTS Assay for the Inhibitors of Schistosoma Mansoni Peroxiredoxins; settings: purified TGR, DTNB reduction, TNB absorbance 405 nm; series mostly up to 114 µM; activity change, negative = inhibition: at the top concentration; note: nearly all actives have a fitted effect of over 60% in size
Method in brief: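 TGR 20 nM + NADPH 100 uM (dispensed conc.), cpd preinc 15 min RT; start with NADPH (500 uM addition) then DTNB (15 mM addition). Kinetic TNB absorbance, 405 nm filter. Four-parameter Hill fit across titration.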
% is set by controls: 0 for no effect and ±100 for the full control effect; potency is the fitted concentration of half-maximal effect.

| SMILES | activity change, negative = inhibition [%] | Potency |
| --- | --- | --- |
| COc1cc(Br)cc(/C=N/c2ncn[nH]2)c1O | 5.17 | – |
| CN(C(=O)c1ccc2c(c1)N(Cc1cccc(Cl)c1)C(=O)c1ccccc1S2=O)C1CCCCC1 (stereo unspecified) | 13.3 | – |
| C/C(=N\N1CCN(Cc2ccc(C)cc2)CC1)c1ccco1 | 2.61 | – |
| Nc1nc(Sc2ncccc2[N+](=O)[O-])n[nH]1 | 2.21 | – |
| COC(=O)c1nc(NC(=O)c2ccc(F)cc2)n[nH]1 | – | 28.2 µM (active) |
| COc1cc(C(=O)NC(=S)NCc2ccco2)cc(OC)c1OC | 3.26 | – |
| CCc1ccc(CN(C)Cc2nc(Cc3ccccc3)no2)nc1 | -21.7 | – |
| COc1ccccc1-c1cc(C(F)(F)F)nc(S(=O)(=O)CCCC(=O)Nc2ccc(F)cc2F)n1 | -34.2 | – |
| CC(C)C(NC(=O)c1ccc(Cl)cc1)C(=O)O (stereo unspecified) | -11.7 | – |
| Cc1csc2nc(COC(=O)c3ccccc3NC(=O)c3ccccc3Cl)cc(=O)n12 | 1.82 | – |
| Cc1ccc(S(=O)(=O)NCc2nc3nc(C)cc(C)n3n2)cc1 | -1.78 | – |
| Cc1ccc(CNC(=O)Cn2c(=O)ccc3cc(S(=O)(=O)N4CCCC4)ccc32)cc1 | -0.446 | – |
| Cn1cnc([N+](=O)[O-])c1Nc1ccccc1O | -2.08 | – |
| CC1CCC(N2CC(=O)N(CCC3=CCCCC3)C(c3ccc(F)cc3)C2=O)CC1 (stereo unspecified) | 5.07 | – |
| COc1cccc(CNC(=O)c2ccc3c(c2)sc2nc(-c4cccc(OC)c4)cn23)c1 | -0.0879 | – |
| Cc1ccn2c(Nc3ccc4c(c3)OCCO4)c(-c3ccc(C)s3)nc2c1 | 4.83 | – |
| O=C(O)c1ccccc1NC(=O)c1ccccc1-c1ccccc1C(=O)O | -11.9 | – |
| CCc1ccc(NC(=O)c2cc(S(=O)(=O)NC3CCCCCC3)ccc2F)cc1 | 3.87 | – |
| CC1=C(c2ccc(F)cc2)S(=O)(=O)N=C1N1CCC(C(=O)NCCc2ccccc2C)CC1 | -1.75 | – |
| CC(NC(=O)c1cc2c(=O)n3ccccc3nc2n(C(C)C)c1=N)c1ccccc1 (stereo unspecified) | -1.78 | – |
| Cc1ccccc1OCCSc1nc2ccc(NC(=O)c3ccco3)cc2s1 | 4.23 | – |
| CCc1nc(-c2cc(S(=O)(=O)N3CCN(c4ccc(OC)cc4)CC3)ccc2OC)no1 | 3.63 | – |
| Cc1ccc(CNS(=O)(=O)c2ccc(-c3cc(C(F)(F)F)on3)s2)cc1 | 6.71 | – |
| CCOC(=O)C1=C(c2ccccc2)Nc2ncnn2C1c1ccc(Cl)cc1 (stereo unspecified) | 0.261 | – |

| SMILES | activity change, negative = inhibition [%] | Potency |
| --- | --- | --- |
| Cc1ccc(N2CC(c3nnc(Cc4ccccc4Cl)o3)CC2=O)cc1 (stereo unspecified) | 12 | – |
| N#Cc1ccccc1S(=O)(=O)N1CCN(Cc2c(O)ccc3ccccc23)CC1 | – | 0.891 µM (active) |
| Cc1nnc(NC(=O)c2ccc3nccnc3c2)s1 | -3.57 | – |
| Oc1c(Cl)cc(Cl)cc1/C=N/c1ncn[nH]1 | – | 20 µM (active) |
| Cc1ccc(Nc2c(-c3ccc(N(C)C)cc3)nc3nc[nH]n23)cc1 | -3.83 | – |
| CCOC(=O)Nc1ccc2c(c1)N(C(=O)CCN1CCN(CCO)CC1)c1ccccc1CC2 | -11.7 | – |
| O=C(CC1C(=O)N(c2ccccc2)C(=O)N1CCc1cccs1)Nc1ccc(F)cc1 (stereo unspecified) | -4.99 | – |
| Cc1csc2nc(COc3ccc(NC(=O)COc4ccccc4)cc3)cc(=O)n12 | 5.27 | – |
| CCN(CC)c1ccc2oc(=O)c(C)nc2c1 | – | 35.5 µM (active) |
| Cc1ccc2c(c1)=C/C(=C\c1c(O)[nH]c(=O)[nH]c1=O)C(=O)N=2 | – | 14.1 µM (active) |
| CCOc1ccccc1NC(=O)CSc1ncc(S(=O)(=O)c2ccc(C(C)(C)C)cc2)c(=O)[nH]1 | -1.94 | – |
| O=C(Cn1c(=O)n(Cc2cccs2)c(=O)c2cccnc21)Nc1ccc(F)cc1 | -3.83 | – |
| Nc1ccccc1SC(C[N+](=O)[O-])c1ccccc1 (stereo unspecified) | – | 17.8 µM (active) |
| O=C(Nc1ccc(CN2CCOCC2)cc1)c1cc(Cl)ccc1Cl | 1.25 | – |
| COC(=O)c1ccc(COC(=O)c2cnccn2)cc1 | 2.29 | – |
| COc1ccc(-c2nc3ccccc3c(=O)n2CCc2ccc(O)cc2)cc1 | -3.44 | – |
| COc1ccccc1C(CNC(=O)c1cccc(S(=O)(=O)Nc2ccc(F)cc2)c1)N(C)C (stereo unspecified) | -7.49 | – |
| c1ccc(-c2nccc(-c3ccc(-n4cnc5ccccc54)cc3)n2)nc1 | 3.5 | – |
| CCOC(=O)C(Cc1ccccc1)NC(=O)CCc1c(C)nc2c(c(C)nn2-c2ccc(C)c(C)c2)c1C (stereo unspecified) | 5.29 | – |
| Cc1ccc2oc(C(=O)Nc3ccc(S(=O)(=O)N4CCCCCC4)cc3)cc(=O)c2c1 | 4.12 | – |
| CCC1CCCCN1C(=O)Cn1c(=O)n(CCCCCC(=O)NCc2ccccc2)c(=O)c2sccc21 (stereo unspecified) | -7.45 | – |
| C#CCOCCOCCOCCNc1nc(N2CCN(C(=O)[C@H](CCC(=O)O)n3cc(C(N)CO)nn3)CC2)nc(N2CCN(C(=O)[C@H](Cc3ccc(O)cc3)n3cc(C(N)[C@H](C)CC)nn3)CC2)n1 (stereo partly specified) | – | 35.5 µM (active) |
| CN(C)c1nc(N(C)C)nc(N(C#N)CCCl)n1 | – | 1 µM (active) |
| O=C(/C=C/c1ccco1)NC(=S)Nc1ccccc1Br | – | 35.5 µM (active) |

| SMILES | activity change, negative = inhibition [%] | Potency |
| --- | --- | --- |
| CCOc1ccc(Nc2ncnc3scc(-c4ccc(OC)cc4)c23)cc1 | 11.5 | – |
| CC(C)c1c(O)nc(SCCOc2ccc(Cl)cc2)[nH]c1=O | 0.293 | – |
| O=S(=O)(c1ccc(Cl)cc1)c1nc(-c2ccco2)oc1N1CCCCC1 | – | 14.1 µM (active) |
| Cc1cc(C)nc(N(C#N)CC(=O)Nc2ccccc2)n1 | 11.1 | – |
| CC(=O)c1ccc(NC(=O)COc2ccccc2-c2nc(-c3ccccc3)no2)cc1 | -3.59 | – |
| O=C(CSc1cccc2cccnc12)N/N=C/c1cccnc1 | 10.9 | – |
| CCC(Sc1nc2n[nH]c(C)c2c(=N)n1-c1ccccc1Cl)C(=O)N(CC)CC (stereo unspecified) | 6.06 | – |
| CCOc1c(CNCc2ccc(C(=O)O)cc2)cccc1OC | -2.21 | – |
| COc1ccc(/C=C/C(=O)NC(=S)N2CCCC(C(N)=O)C2)cc1 (stereo unspecified) | 3.32 | – |
| Cc1c(Cl)cccc1NC(=O)Cn1cc(C(=O)c2cccs2)c2ccccc21 | 1.68 | – |
| CCCCn1c(N)c(N(CC)C(=O)/C=C/c2ccco2)c(=O)[nH]c1=O | – | 22.4 µM (active) |
| Cc1cccc2nc(-c3ccc(Cl)s3)c(Nc3ccc4c(c3)OCCO4)n12 | 2.96 | – |
| CCC(C)(C)n1nnnc1C(c1ccc(OC)c(OC)c1)N1CCN(C(=O)c2ccco2)CC1 (stereo unspecified) | -29.5 | – |
| COc1ccccc1NC(=O)c1c(Br)cnn1C | 10.4 | – |
| CC(=O)c1ccc(NC(=O)N[C@@H](Cc2ccccc2)C(=O)O)cc1 | 2.42 | – |
| Cc1ccc(NC(=O)CCCNC(=O)c2ccc(Cl)cc2)cc1S(=O)(=O)N1CCCCC1 | -0.386 | – |
| COc1ccc(CCN2C(=O)c3oc4cc(C)cc(C)c4c(=O)c3C2c2ccccc2F)cc1OC (stereo unspecified) | -9.97 | – |
| Cc1nnc(NCc2ccccc2)c2c1nnn2Cc1ccc(F)cc1 | 5.94 | – |
| COc1cccc(CSc2nc3nc(C)cc(C)n3n2)c1 | 5.94 | – |
| CCc1ccc(S(=O)(=O)c2nnn3c2nc(NCc2ccccc2OC)c2cc(Cl)ccc23)cc1 | 8.14 | – |
| COc1cc(C(c2c(NC(=O)c3ccco3)sc(C)c2C)N2CCOCC2)cc(OC)c1OC (stereo unspecified) | -35.7 | – |
| Cc1ccc(C)c(NC(CC(=O)c2ccccc2)C(=O)OCC(=O)c2cccs2)c1 (stereo unspecified) | – | 12.6 µM (active) |
| CC1Cc2cc(S(=O)(=O)CCC(=O)Nc3ccc(F)c(Cl)c3)ccc2N1C(=O)C1CC1 (stereo unspecified) | 1.79 | – |
| CCN(CCCNC(=O)c1ccc(Sc2ccc(C)cc2)c(NC(C)=O)c1)c1cccc(C)c1 | 1.43 | – |

| SMILES | activity change, negative = inhibition [%] | Potency |
| --- | --- | --- |
| Cc1ccc(NC(=O)c2nc(S(=O)(=O)Cc3cccc(C)c3)ncc2Cl)cc1 | – | 12.6 µM (active) |
| CCOC(=O)c1ccc(NC(=O)c2ncn(-c3ccccc3)n2)cc1 | -0.841 | – |
| CC(C)(C)c1ccc(/C=C2\Oc3c(ccc(O)c3CN3CCN(CCO)CC3)C2=O)cc1 | – | 50.1 µM (active) |
| O=C1N=c2ccccc2=C/C1=C\c1c(O)[nH]c(=S)[nH]c1=O | – | 10 µM (active) |
| O=C(COC(=O)[C@H](Cc1ccccc1)NC(=O)c1cccs1)Nc1cc(F)ccc1F | 2.43 | – |
| Cc1ccc(S(=O)(=O)c2nc(-c3cccs3)oc2NCc2cccnc2)cc1 | -2.01 | – |
| CC(=O)c1ccc(-c2nnc(CCC(=O)N(C)Cc3cnc4ccccn34)o2)s1 | -14.4 | – |
| CCc1ccc(CNC(=O)c2cc3c(=O)n(CC)c4ccccc4c3s2)cc1 | 8.1 | – |
| O=c1cc(CCl)nc2scc(-c3ccccc3)n12 | – | 17.8 µM (active) |
| O=c1n(Cc2cccc(C(F)(F)F)c2)c2ccccc2c2nc(-c3ccccc3)nn12 | 8.09 | – |
| Cc1c(C(=O)N2CCCC2)oc2c1-c1nn(CC(=O)NCc3ccc(OC(C)C)cc3)cc1CC2 | -10.3 | – |
| COc1ccc(S(=O)(=O)c2c(Nc3ccc(C)cc3)sc(C(=O)c3ccc(C)cc3)c2N)cc1 | -2.02 | – |
| CCN(Cc1ccccc1)Cc1c(O)ccc2c(=O)c(-c3ccc(Cl)cc3Cl)coc12 | -29.1 | – |
| COc1ccccc1C(c1nnnn1CC1CCCO1)N1CCN(c2ccccc2)CC1 (stereo unspecified) | -1.2 | – |
| Cc1ccc(N(C)C(=O)C2CCN(S(=O)(=O)c3ccc4c(c3)CCCN4C(=O)C3CCC3)CC2)cc1 | -0.86 | – |
| CCCN(C(=O)Cn1cc(S(=O)(=O)N2CCN(c3ccccc3F)CC2)c2ccccc2c1=O)c1cccc(C)c1 | -0.645 | – |
| Cc1cc(C)n2nc(CNS(=O)(=O)c3c(F)c(F)c(F)c(F)c3F)nc2n1 | – | 17.8 µM (active) |
| COC(=O)c1ccccc1NS(=O)(=O)c1ccc2c(c1)CCCN2C(C)=O | 7.01 | – |
| Cc1cc(C)cc(OCC(=O)Nc2nc(-c3ccc(F)cc3)ns2)c1 | 6.53 | – |
| NS(=O)(=O)c1ccc(NC(=S)NC(=O)c2cccc(Br)c2)cc1 | – | 15.8 µM (active) |
| CCOC(=O)c1cc2c(=O)[nH]c(C(Cl)(Cl)Cl)nc2o1 | – | 17.8 µM (active) |
| Cn1c(C(=O)N2CCC(C(=O)N3CCN(c4ccccc4)CC3)CC2)cc2sccc21 | 1.1 | – |
| Cc1ccc(-n2c(-c3ccc(Cl)cc3)n[nH]c2=S)cc1 | 7.4 | – |
| CCOc1ccc(C(C)=O)cc1COC(=O)CNC(=O)c1cccs1 | – | 11.2 µM (active) |
